D1 antagonist – Antagonist of Human D 1 Dopamine Receptor: qHTS; D(1A) dopamine receptor (Homo sapiens), P21728; HEK293 TREx D1 cells, calcium flux, dopamine EC80; active compounds read low; activity change, negative = inhibition, % at 10 µM; 360,000 compounds, 3.2% hits; AID 504652, 2011; in the data active means activity change below about -30%; further: on the % scale 0 is the no-effect control and ±100 the full control effect
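Cells carrying a force-coupled, tetracycline-inducible human D1 receptor report calcium flux. Each well gets a 10 s baseline, compound with 180 s monitoring, then an EC80 dopamine stimulus with a second 180 s kinetic read.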
D1 agonist – Allosteric Agonists of the Human D1 Dopamine Receptor: qHTS; HEK293 T-REx D1 cells, calcium flux, agonist mode; activation, % at 2 µM; 360,000 compounds, 1% hits; AID 504660, 2011; in the data active means activation above about 30%; further: 0% is about no effect
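Inducible HEK293 T-REx D1 cells, force-coupled to calcium signalling, were plated at 4000 cells/well with tetracycline and held overnight at 30 C. After no-wash calcium dye loading, compound-evoked calcium rise over 180 s flagged agonists.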
D1 potentiator – Potentiators of Human D1 Dopamine Receptor: qHTS; 360,000 compounds, 0.036% hits; D(1A) dopamine receptor (Homo sapiens), P21728; potentiation, % at 10 µM; AID 504651, 2011; HEK293 TREx D1 cells, calcium flux, dopamine EC20 potentiation; in the data active means potentiation above about 30%; further: 0% is about no effect
DRD3 agonist – qHTS of D3 Dopamine Receptor Agonist: qHTS; AID 652048, 2013; 410,000 compounds, 0.58% hits; D3R DiscoveRx beta-arrestin cells, luminescence, 90 min; max activation, %; D(3) dopamine receptor (Homo sapiens), P35462; in the data active means max activation above about 30%; further: 0% is about no effect
Target sequence (P35462 whole entry, looked up): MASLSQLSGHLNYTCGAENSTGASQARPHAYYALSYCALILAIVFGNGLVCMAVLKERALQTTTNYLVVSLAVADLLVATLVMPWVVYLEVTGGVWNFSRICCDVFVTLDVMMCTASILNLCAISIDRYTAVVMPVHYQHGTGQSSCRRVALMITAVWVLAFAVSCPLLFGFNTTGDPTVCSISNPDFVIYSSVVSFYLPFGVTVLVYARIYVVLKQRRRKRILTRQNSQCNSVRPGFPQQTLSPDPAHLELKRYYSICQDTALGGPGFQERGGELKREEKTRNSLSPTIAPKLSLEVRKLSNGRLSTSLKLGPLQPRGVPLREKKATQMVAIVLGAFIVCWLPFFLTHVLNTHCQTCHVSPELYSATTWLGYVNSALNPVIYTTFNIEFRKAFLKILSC
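Agonist mode: compounds and dopamine controls were applied to plated cells for 90 min at 37 degrees C after an overnight attachment at 1500 cells/well. Luminescent read-out followed 30 - 60 minutes at room temperature with DiscoveRx detection reagent.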
DRD3 antagonist – qHTS of D3 Dopamine Receptor Antagonist: qHTS | D3R cells, DiscoveRx beta-arrestin luminescence, antagonist mode; active compounds read low | D(3) dopamine receptor (Homo sapiens), P35462 | 360,000 compounds, 2.5% hits | AID 652054, 2013 | max response, negative = inhibition, %; in the data active means max response below about -50%; further: on the % scale 0 is the no-effect control and ±100 the full control effect
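Cells expressing the human receptor were seeded at 1500 cells/well, incubated overnight at 37 degrees C in 5% CO2, then exposed to library compounds with dopamine controls for 90 minutes at 37 degrees C before luminescent detection.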
* = called active by the depositor; x = not tested or not shown; ! = repeats disagree. In the library only some 6% were active in any assay of this set; here they are far more common.

SMILES	D1 antagonist	D1 agonist	D1 potentiator	DRD3 agonist	DRD3 antagonist
O=S(=O)(c1ccccc1)N1CCN(c2nc(-c3ccc(F)cc3)nc3cc(Cl)ccc23)CC1	2	0	14	x	x
CN1CCN(C2Cc3ccccc3Sc3cc(C(F)(F)F)ccc32)CC1 (configuration not stated)	x	x	x	-18	-96*
COc1cc(CNCCCN2CCOCC2)cc(Br)c1OCc1ccc(Cl)cc1	x	72*	-7	-14	-23
O=C(c1cnn(-c2ccccc2)c1)c1ccc2ccccc2c1O	-32*	5	10	-2	32
O=C(COC(=O)/C=C/c1ccc(C(F)(F)F)cc1)NCc1ccco1	-31*	6	-7	-6	-6
Cc1cc(C)c(NC(=O)C2CCCN(C(=O)c3cnn(-c4ccccc4)c3-n3cccc3)C2)c(C)c1 (configuration not stated)	4	3	2	5	x
COc1ccc(Nc2nc(Nc3ccc(OC)cc3OC)nc(N3CCOCC3)n2)c(OC)c1	-2	1	-4	40*	x
CCOC(=O)C1CCN(Cc2cnc(Oc3ccc(N)cc3)s2)CC1	0	7	-1	1	-13
CCCC[n+]1ccn(C2=C([O-])c3ccccc3C(=O)/C2=N\S(=O)(=O)c2ccc(Br)cc2)c1	-5	0	-3	8	-18
COc1cc(OC)c(NC(=O)CN2CCCN(Cc3ccccc3C)S2(=O)=O)cc1Cl	8	-1	0	-2	x
CC1Cc2ccccc2N1CC(=O)Nc1ccc(N2CCOCC2)cc1 (configuration not stated)	3	0	2	-3	-7
COc1ccccc1C(=O)Nc1ccc(OCc2cc(=O)n3cccc(C)c3n2)cc1	6	2	3	0	x
CC(C)c1ccc2c(c1)C(N1CCNCC1)Cc1ccc(F)cc1S2 (configuration not stated)	x	x	x	-10	-63*
O=C(Nc1c(-c2ccccc2)[nH][nH]c1=O)c1ccc2ccccc2c1	x	x	x	1	2
CC1CC(C)CN(C(=O)COC(=O)c2ccc3ccccc3n2)C1 (configuration not stated)	-37*	8	-2	5	17
Cc1ccccc1Oc1ccc2c(c1)[C@@H]1C[C@H]3[C@@H](C(=O)N1CC2)[C@H](C)ON3C	x	x	x	31*	63
Cc1sc2nc(C3CC3)nc(SCC(=O)N3CCCc4ccccc43)c2c1C	-4	4	-2	x	x
Cn1ncc2c(=O)n(CC(=O)NC34CC5CC(CC(C5)C3)C4)cnc21	-34*	2	3	3	22
CCN(c1ccc(C)cc1C)S(=O)(=O)c1nnc(NC(=O)C(C)C)s1	24	1	-8	0	-19
Cc1cc(=O)[nH]c2nnc(SCC(=O)Nc3ccc(OC(F)(F)F)cc3)n12	x	-2	1	47*	x
CCCc1c(NC(=O)Nc2ccc(F)cc2)cnn1-c1ccc(Cl)cc1	-43*	19	-4	-9	-9
COc1cc(OC)cc(C(=O)NC2CCN(CCCOc3ccccc3)CC2)c1	-37*	7	-20	-11	-15
Cc1cc(C(=O)COC(=O)c2ccc(O)cc2)c(C)n1-c1ccccc1F	-30*	6	-2	-8	-13
O=C(Nc1cc(S(=O)(=O)N2CCCCC2)ccc1O)c1ccccc1NS(=O)(=O)c1ccc(F)cc1	-25	5	-8	4	-2
Cc1nnc(NC(=O)c2nc(S(=O)(=O)Cc3ccccc3C)ncc2Cl)s1	7	4	-2	-10	-50*
SMILES	D1 antagonist	D1 agonist	D1 potentiator	DRD3 agonist	DRD3 antagonist
O=C(Nc1ccccn1)NC1CCS(=O)(=O)C1 (configuration not stated)	-34*	1	-3	1	-22
CCCOC(=O)c1c(NC(=O)/C=C/c2cnn(C)c2C)sc(C(=O)OCC)c1C	-2	4	18	20	36
OC(COc1ccccc1)CN1CCCCCC1 (configuration not stated)	16	-1	-2	-6	-18
O=C(OCCOc1cccc(Cl)c1)C1CCN(S(=O)(=O)c2ccccc2)CC1	-22	30*	-1	-8	-27
Cc1ccc(C(=O)COC(=O)c2cc(Cl)ccc2O)cc1[N+](=O)[O-]	-1	2	0	-7	-4
CCCCNC(=O)Cn1nc(N2CCN(c3ccccc3OC)CC2)ccc1=O	-42*	1	-1	-9	x
C/C(=N/NC(=O)c1ccc(Br)o1)c1cccs1	-5	0	-2	3	0
O=C(CNC(=O)c1ccco1)OCC(=O)c1ccc([N+](=O)[O-])cc1	-6	2	3	32*	-2
Cc1ccc(C(=O)c2cn(Cc3cccc(F)c3)c3nc(C)ccc3c2=O)cc1	-9	2	0	-4	x
Cc1cccc(CSCCNC(=O)C2CCN(S(=O)(=O)Cc3ccccc3)CC2)c1	-14	2	-3	-2	x
CCC(C)NCCOCCOc1ccc(C)cc1Br (configuration not stated)	7	15	-8	-13	-70*
CN(C)c1nc2c(c(=O)[nH]c(=O)n2C)n1CCOc1ccccc1	12	2	-6	4	7
CCOc1ccc(NC(=O)Cn2c(=O)n(-c3ccccc3)c(=O)c3ccc(C(=O)NCc4ccc5c(c4)OCO5)cc32)cc1	-21	3	0	-4	x
CCN=c1scc(-c2cccs2)n1/N=C/c1cc(OC)ccc1O	-3	1	0	10	8
CC1CCN(C(=O)CSc2nc(-c3ccccc3)no2)CC1	-10	12	-5	-1	x
CCCC1=NN2C(=N)/C(=C\c3cc(C)n(-c4cc(C)cc(C)c4)c3C)C(=O)N=C2S1	-60*	40*	-1	-9	-57*
Cn1nnnc1SCCCNCc1cccc(OCc2ccccc2F)c1	-4	45*	-1	-23	x
O=C(Nc1nc(-c2ccccc2)nc2ccccc12)c1ccc(F)cc1	-58*	2	-7	1	3
COc1cccc(-n2c(SCC(=O)NCC3CCCO3)nc3c([nH]c4ccccc43)c2=O)c1 (configuration not stated)	2	-1	-4	-4	-8
COc1ccc2c(c1)CO[C@]21O[C@H](CCO)C[C@H](O)[C@H]1O	x	x	x	-12	-69*
COc1ccc(CC(=O)N2CCc3cc(OC)c(OC)cc3C2COc2ccc3c(C)cc(=O)oc3c2)cc1OC (configuration not stated)	-1	-1	0	3	x
Cc1occc1-c1nnc(SCC(=O)Nc2ccccc2-c2ccccc2)n1C	0	0	-2	-4	-57*
